One test deals with SLC8A3. The test is described as follows: pooled miR-30 sensor sort-seq; sequence = guide strand. The note with it: shRNA.
Consider TTGTAGTCCACATACATGGTCT, for which the sensor-assay potency score (higher = more potent) was -0.435. Turning to TTTGTAGTCCACATACATGGTC, the sensor-assay potency score (higher = more potent) was -0.363. TTTCTTAATTGTCACCTCCCTC came in with a sensor-assay potency score (higher = more potent) of -0.959. Regarding TTAAATACTGTGTAAAGTCGGT, the sensor-assay potency score (higher = more potent) is -0.0881. TTCTGCTGCATGTTTCTTCAGG had a sensor-assay potency score (higher = more potent) of -0.419.

In turn, TTGATCAGTTTGTCCACCGTAG gave a sensor-assay potency score (higher = more potent) of 0.465. TTGATCTTGCGAGTCTCTCCGT: the sensor-assay potency score (higher = more potent) is -0.572.

For TTTGTATCTGACTTGATTCAAC, the sensor-assay potency score (higher = more potent) is -0.929. On to TGATCTTGCGAGTCTCTCCGTC, for which the sensor-assay potency score (higher = more potent) is -0.247. TACAAGAGCACGCTGATGCAGA returned a sensor-assay potency score (higher = more potent) of -0.14. On the same count and under the same terms, to TATTTGTAGAAGAGCAGTCGTT belongs -0.77.

In another test the target is SLC9A10. Described as above. The note with it: shRNA.
The sequence TATCGGAAAATCTTTCTCCTTT gave a sensor-assay potency score (higher = more potent) of -0.118.

TACAGTTGAACTTTGTCCCCAG yielded a sensor-assay potency score (higher = more potent) of 0.193. In turn, TATGATTGACATCATCACCAAA registered a sensor-assay potency score (higher = more potent) of -0.934. TTGAAATGTGCAACAAACCGAT: the sensor-assay potency score (higher = more potent) came out at 0.415.

Source of the values: the OligoGym collection.
Further: reference of the scale not given here.
